Source: PubChem
Hits are enriched below; roughly 2.1% of the tested compounds scored in any of these assays.
TDP43 rescue: TDP-43 toxicity inhibition in yeast; 410,000 compounds, 1.8% hits; AID 652104; Potency, µM (titrated, usually from 46.1 µM), usual class: activators; TDP-43 expressing yeast growth rescue, BacTiter-Glo, 24 h; also: nearly all actives have a fitted effect of over 50% in size
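Yeast expressing TDP-43 (pregrown in raffinose, seeded at OD600=0.02 in galactose medium) exposed to compounds 24 hr at 30 deg C. Growth read by BacTiter-Glo luminescence; rescue of toxicity appears as increased signal.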
Abeta rescue: compounds reversing amyloid beta toxicity in yeast | yeast expressing A-beta42, growth rescue, OD600, 48 h; response scale: 0% DMSO, 100% iron-clioquinol control | Potency, µM (top dose mostly 46.1 µM), actives largely listed as activators | 410,000 compounds, 0.063% hits | AID 1347071; also: nearly all actives have a fitted effect of over 55% in size
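Growth rescue measured by 600 nm absorbance after 48 h yeast culture at 30 C with compound. Values normalized between DMSO and an equimolar ferric chloride plus clioquinol control.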
aSyn yeast inh: alpha-synuclein toxicity inhibition in yeast. Yeast expressing alpha-synuclein, growth rescue, BacTiter-Glo, 24 h. Potency, µM (titrated, usually from 46.1 µM), most hits filed as activators. 370,000 compounds, 0.14% hits. AID 652106; also: nearly all actives have a fitted effect of over 65% in size
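Readout is rescue of growth in alpha-synuclein-expressing yeast, so inhibitors of toxicity appear as activators. Growth after 24 hr at 30 deg C in galactose medium is quantified by luminescence.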
FUS yeast rescue: FUS proteinopathy suppression in yeast; S. cerevisiae FUS-expressing, growth rescue, OD600, 24 h; Potency, µM (series often up to 76.6 µM), most hits filed as activators; 390,000 compounds, 0.24% hits; AID 1347120; also: nearly all actives have a fitted effect of over 55% in size
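Read-out: OD at 600 nm after 24hr at 30C, reporting rescue of FUS-induced yeast toxicity. Cells at OD 0.005 in galactose (2%) minimal medium; compounds tested in a dilution series; CP55940 titration from 92uM final as control.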
Large screens that a line does not name were inactive. Calls follow the shape of the dose curve; as a rule, active = well fitted curve in the direction sought with a large enough effect; inconclusive = small, poorly fitted or top-dose-only effect, or another doubt; inactive = no such curve, though single readings can be large; an effect the other way counts as inactive or inconclusive.

CS(=O)(=O)c1ccccc1C(=O)Nc1ccccc1Cc1ccccc1	none
COc1ccc(S(=O)(=O)N2CCN(C(=O)c3oc4ccccc4c3C)CC2)cc1	TDP43 rescue 11.2µM, FUS yeast rescue inconclusive
Cc1cc(C)nc(NC(=NCCc2c[nH]c3ccccc23)NC(=O)Nc2ccc(Cl)cc2)n1	TDP43 rescue 22µM (no result: FUS yeast rescue)
O=C(CSc1nnc(-c2ccco2)o1)c1ccccc1Cl	TDP43 rescue inconclusive, FUS yeast rescue 22µM
Cn1cccc1C(=O)OCC(=O)Nc1cc(C(C)(C)C)nn1-c1ccccc1	TDP43 rescue 35µM
COc1ccc(Nc2ccc(C(=O)O)cc2[N+](=O)[O-])cc1	TDP43 rescue inconclusive
COc1cccc(/C=C/C(=O)Nc2ccccc2N2CCOCC2)c1	TDP43 rescue 22µM
COc1cc(Cl)c(CC(=O)NO)cc1OC	none (no result: TDP43 rescue, Abeta rescue, FUS yeast rescue)
C=C1[C@@H](O)[C@H](Cc2ccccc2)N(Cc2ccccc2Br)S1(=O)=O	TDP43 rescue inconclusive
CCCSCCCNC(=O)Cn1c(-c2cccs2)cc2ccccc21	none (no result: aSyn yeast inh)
CCc1cccc(Nc2c3c(nc4ncnn24)CCC3)c1	TDP43 rescue 18µM
CCc1ccc(NCc2cc3ccc(OC)cc3n(CC(=O)Nc3ccccc3C)c2=O)cc1	none
Clc1ccccc1C1CC(c2ccccc2)=Nc2ccccc2N1 (centres undefined)	TDP43 rescue inconclusive
CC(=O)N1CCN(C(=O)OC2CC3CC2[C@H]2CCCCN2C3=O)CC1 (some centres undefined)	none
COc1cc2c(cc1NC(=O)CSc1nnc(-c3cnccn3)n1-c1ccc(C)cc1)oc1ccccc12	FUS yeast rescue 18µM (no result: TDP43 rescue, Abeta rescue, aSyn yeast inh)
CN(C)c1ccc(C=Nc2ccccc2C(N)=O)cc1	TDP43 rescue 11µM
O=S1(=O)Nc2c(cc(Cl)c3ccc(Cl)nc23)-c2ccccc21	none (no result: TDP43 rescue, Abeta rescue, FUS yeast rescue)
CCN(CC(=O)NCc1ccc(F)cc1)C(=O)Cc1ccc(OC)cc1	TDP43 rescue inconclusive
COc1cc(/C=C(/C#N)C(=O)NCc2ccccc2)cc(OC)c1OC	TDP43 rescue 20µM, aSyn yeast inh inconclusive
COc1ccc(CNC(=O)COC(=O)c2ccccn2)cc1	none
Cc1ccc2ccc3c(c2n1)NS(=O)(=O)c1ccc(C(F)(F)F)cc1-3	aSyn yeast inh 10µM (no result: TDP43 rescue, Abeta rescue, FUS yeast rescue)
CCCCNc1c(-c2ccc(SC3CCCCC3)cc2)nc2cnccn12	TDP43 rescue 22µM, FUS yeast rescue inconclusive
CC(=O)c1sc(NC(=O)c2ccc(Cn3cc(Br)cn3)o2)nc1C	none
Cc1ccc(CNC(=O)c2ccc(CSCc3ccccc3Cl)o2)cc1	none (no result: aSyn yeast inh)
CC(=O)Nc1ccc(NC(=O)c2ccc(-c3c(C)noc3C)c3ccoc23)cc1	none
CC(=O)N/C(=N/c1nc(C)cc(C)n1)Nc1cccc(C)c1C	none
CCn1c(C)nc2cc(C(=O)NNC(=S)Nc3ccc(OC)cc3)ccc21	none
COC(=O)c1ccc(OCC2c3cc(OC)c(OC)cc3CCN2C(=O)c2ccccc2C)cc1 (centres undefined)	TDP43 rescue inconclusive, FUS yeast rescue inconclusive
COc1ccc([C@H]2CC(=O)C=C(c3cccc(C(C)C)c3)C2)cc1	none
C=CCn1c(COc2ccc(C)cc2)nnc1SCC(=O)Nc1cc(Cl)cc(Cl)c1	none (no result: TDP43 rescue, Abeta rescue, aSyn yeast inh)
Cc1ccc(NC(=O)C(C)c2ccc([N+](=O)[O-])cc2)cc1Cl (centres undefined)	TDP43 rescue 11µM, Abeta rescue inconclusive
Cc1cc(NC(=O)c2cc(-c3ccccc3Cl)nc3ccccc23)no1	TDP43 rescue 14.1µM
COC(=O)C[C@@H]1CC[C@H]2[C@H](COc3ccc(NC(=O)c4cccc(C(F)(F)F)c4)cc3C(=O)N2C)O1	none (no result: TDP43 rescue, Abeta rescue, aSyn yeast inh)
COC(=O)c1ccc(-c2ccc3c(c2)[C@]2(CCC[C@@H](O)[C@@H]2NC(=O)CCc2ccccc2)C(=O)N3Cc2ccccc2)cc1	none (no result: TDP43 rescue, Abeta rescue, aSyn yeast inh)
Cc1ccc(CSc2nnc(CCCCCNC(=O)OC(C)(C)C)o2)cc1	FUS yeast rescue inconclusive
O=C(/C=C/c1cccc([N+](=O)[O-])c1)c1ccco1	TDP43 rescue 6.3µM
CC[C@@H]1C(c2ccc(F)cc2)=NN(c2ccc(Br)cc2)[C@H]1C(=O)N1CCOC1=O	TDP43 rescue 14.1µM
O=C(CSc1ccc(Cl)cc1)N/N=C/c1ccc([N+](=O)[O-])o1	TDP43 rescue 13µM
N#Cc1cc(-c2ccccc2)[nH]c1-c1nccc2ccccc12	TDP43 rescue 11µM
Cc1cc(C)n(-c2ccc(C(=O)OCC(=O)Nc3ccccc3F)cc2)n1	none
CCOC(=O)CNC(=S)N(Cc1ccccc1F)C1CCCCC1	TDP43 rescue inconclusive, Abeta rescue 7.1µM
